# PLK1 inh: blocks human PLK1 kinase activity | P53350 | recombinant PLK1 kinase, TR-FRET peptide phosphorylation | inhibition, % at 10 µM | 97,000 compounds, 0.53% hits | AID 619;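 active means inhibition of 50% or more in the single-concentration screen; inactive means inhibition below 50%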;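 further: 0% = DMSO max control and 100% = H-89 dihydrochloride min control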
# Smad3 FoxH1 inh: Smad3 (human) transcription factor binding inhibition; TR-FRET Smad3/Dy647-FoxH1 peptide binding, europium anti-His; inhibition, % at 25 µM; 88,000 compounds, 0.29% hits; AID 630;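 active means compounds that reduce the energy-transfer binding signal between the protein and its labelled peptide by more than half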;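 further: 0% = Smad3 plus labelled peptide maximal FRET and 100% = peptide-only background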
# ERa coact inh: blocks coactivator binding to human estrogen receptor alpha. AID 629. P03372. 86,000 compounds, 1.7% hits. TR-FRET ER-alpha LBD / SRC-1 peptide, estradiol-bound. inhibition, % at 25.6 µM; in the data active means inhibition above about 50%;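 further: 0% = receptor plus peptide control and 100% = peptide only without receptor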
# ERb SRC1 inh: blocks coactivator binding to human estrogen receptor beta. 86,000 compounds, 1.3% hits. Q92731. AID 633. TR-FRET ER-beta LBD / SRC1-Cy5 peptide binding; receptor agonist-loaded with 1 µM estradiol. inhibition, % at 25.6 µM;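 active means compounds whose percent inhibition of the receptor-coactivator binding signal exceeds about 50% in the single-dose screen, limit read from the data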;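 further: 0% = receptor plus peptide wells without compound and 100% = peptide-only wells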
# Target sequence (Q92731 whole entry, looked up, the tested form may be a part): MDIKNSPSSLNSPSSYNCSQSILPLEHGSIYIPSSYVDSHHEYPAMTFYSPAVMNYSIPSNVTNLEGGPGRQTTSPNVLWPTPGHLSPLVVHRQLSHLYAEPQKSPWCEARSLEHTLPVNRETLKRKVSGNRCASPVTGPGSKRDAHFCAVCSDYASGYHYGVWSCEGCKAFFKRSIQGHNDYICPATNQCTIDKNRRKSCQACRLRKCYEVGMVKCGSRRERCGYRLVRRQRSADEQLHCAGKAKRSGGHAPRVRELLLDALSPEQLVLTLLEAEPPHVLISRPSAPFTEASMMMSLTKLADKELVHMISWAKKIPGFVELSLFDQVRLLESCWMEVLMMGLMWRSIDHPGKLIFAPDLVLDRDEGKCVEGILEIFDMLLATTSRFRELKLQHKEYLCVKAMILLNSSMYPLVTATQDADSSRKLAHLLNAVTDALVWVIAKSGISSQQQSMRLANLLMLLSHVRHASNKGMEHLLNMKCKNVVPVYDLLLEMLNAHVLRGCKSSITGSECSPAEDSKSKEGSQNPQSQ
# Plk1 PBD FP: Plk1 (human) PBD binding inhibition. P53350. Plk1 PBD phosphopeptide binding, fluorescence polarization. inhibition, %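 (tested at about 20 µM)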. 97,000 compounds, 0.13% hits. AID 693; in the data active means inhibition above about 34%, passing the limit was not always enough
# ERa coact pot: enhances coactivator binding to human estrogen receptor alpha; P03372; TR-FRET ERalpha-LBD/SRC-Cy5 coactivator binding, 2 h; 100 = basal binding, no effect; coactivator binding (% of control), % at 25.6 µM; 86,000 compounds, 1.3% hits; in the data active means activity above about 200%;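 further: binding measured in presence of low estradiol as agonist stimulus; 0% = peptide alone without receptor and 100% = receptor with peptide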
# PBD redox DR: redox cycling H2O2 generation counter-screen for Plk1 PBD; shares compounds with Plk1 PBD FP; DTT; EC50, µM; 120 tested, under 10 active; call rule not given here
# Starred values were filed as active, the others as inactive; . = not tested or not shown. Most compounds without a hit are left out; they make up all but 3.3% or so of the library.
SMILES,PLK1 inh,Smad3 FoxH1 inh,ERa coact inh,ERb SRC1 inh,Plk1 PBD FP,ERa coact pot,PBD redox DR
NC(=O)C1(N2CCCCC2)CCN(C(=O)NC2CCCCC2)CC1,-3,-17,6,-4,52*,110,>50
O=C(Nc1ccccc1)c1ccc(NC2CCCCC2)c(S(=O)(=O)N2CCOCC2)c1,-10,-4,-1,7,-17,111,.
O=C(c1ccc(-n2cnnn2)cc1)N1CCCCC1,-9,-9,32,14,48*,88,>50
Cc1ccc(OCC(=O)Nc2ccc(N3CCOCC3)cc2)cc1,-8,9,6,9,39*,107,>50
Cc1ccc(C2NC(=O)c3c(sc4c3CCN(C)C4)N2)o1 (stereo not given),-7,-3,-14,21,0,87,.
CC1CC(C)CN(C(=O)c2ccc3c(c2)N(Cc2ccccc2)CCS3)C1 (stereo not given),-18,-5,5,5,11,91,.
CC(=O)c1cccc(NC(=O)C2CCN(S(C)(=O)=O)CC2)c1,-19,11,8,-1,-12,118,.
CC(C)[C@@H](C(=O)O)N1C(=O)c2ccccc2C1=O,.,-3,.,.,.,.,.
Cc1nn(-c2ccccc2)c2sc(C(=O)OC3CCOC3=O)cc12 (stereo not given),-11,-3,14,13,-31,97,.
CC(C)=CC(=O)NCCc1ccccc1,-5,1,-3,-16,51*,126,>50
Cc1nn(C(C)C(=O)N2CCCCC2)c(=O)c2c1sc1ccccc12 (stereo not given),-9,.,.,.,43*,.,>50
O=C(Nc1nc2ccccc2s1)c1cc2c(s1)-c1ccccc1OC2,-16,-26,71*,46,53*,177,>50
Cc1nc2cccc(C)n2c(=O)c1Cl,3,8,0,-3,42*,103,>50
Cc1[nH]n2c(=O)cc(-c3ccc([N+](=O)[O-])cc3)nc2c1-c1ccccc1,-2,10,-5,-5,35*,75,>50
CCOc1ccc(-n2c(SCC(=O)NCc3ccco3)nnc2-c2c[nH]c3ccccc23)cc1,-16,8,7,12,-7,86,.
CC1Cn2c(nnc2-c2cc3ccccc3cc2O)S1 (stereo not given),-5,5,3,3,57*,118,>50
N#Cc1cc2c(nc1SCC(N)=O)CCCCC2,-6,10,30,10,-7,73,.
CC1(C)NC(=O)N(CC(O)Cn2nnc3ccccc32)C1=O (stereo not given),-4,.,.,.,4,.,.
COc1ccccc1C1SCCN1S(=O)(=O)c1cccc(C(F)(F)F)c1 (stereo not given),-6,2,-4,-1,51*,105,>50
O=C(Nc1nc(-c2cc(Cl)sc2Cl)cs1)c1ccc(Br)s1,-12,.,.,.,14,.,.
Cc1ccc(Cl)cc1N1CCN(S(=O)(=O)c2ccc3c(c2)oc(=O)n3C)CC1,-9,-14,-1,37,39*,83,>50
Nc1cc2nsnc2cc1Br,25,.,.,.,118*,.,13*
NC(=O)Cn1c(S(=O)(=O)Cc2ccccc2)nc2ccccc21,-12,12,-5,-5,43*,100,>50
Cc1ccccc1NC(=O)CC1SCCNC1=O (stereo not given),-12,23,1,0,-19,108,.
O=C(O)COc1ccc(Br)cc1/C=N/O,-1,4,21,8,45*,84,>50
SMILES,PLK1 inh,Smad3 FoxH1 inh,ERa coact inh,ERb SRC1 inh,Plk1 PBD FP,ERa coact pot,PBD redox DR
C=CCn1c(=O)[nH]c2cc(C(=O)N3CCN(c4cccc(Cl)c4)CC3)ccc2c1=O,-1,.,.,.,8,.,.
CCc1nc2cc(Cl)c(Cl)cc2[nH]1,2,-16,-1,-6,50*,80,>50
NNC(=O)CCSc1ccccc1,.,6,.,.,.,.,.
NC(=O)C1CCN(C2=C(Cl)C(=O)c3ccccc3C2=O)CC1,11,.,.,.,66*,.,>50
CN1CCN(c2nc(C#N)cc(-c3ccccc3)n2)CC1,-7,-1,-5,-7,-15,101,.
CCC(=O)Nc1nonc1-c1nc2ccccc2n1Cc1ccccc1,-10,-6,19,3,0,113,.
COC(=O)c1cc(NS(=O)(=O)c2ccc(NC(C)=O)cc2)cc(C(=O)OC)c1,5,3,-4,-10,-5,117,.
Cc1cc(C)cc(COn2ccnc2)c1,1,0,-3,-5,20,128,.
